Results reported in PubChem BioAssay (NCATS).
Results filed as inconclusive are left out. Values without a mark were called inactive. Calls come from the whole dose curve; as a rule, active = well fitted cell-killing curve with a large enough effect; inconclusive = small, poorly fitted or top-dose-only effect; inactive = flat fitted curve, though single readings scatter. Where a SMILES comes first, the peptide text is derived from it. Bridges are numbered along the chain shown (N, C = ends). [ ]: non-standard residue; d: D form. The star is where a group is joined. X1 = CC[C@@H](C)[C@@H](N)C1=N[C@H](C(=O)*)CS1; d(aIle) = CC[C@H](C)[C@@H](N)C(=O)O; dOrn = NCCC[C@@H](N)C(=O)O

Experiment: qHTS assay to identify small molecule inhibitors of chordoma cells - UCH-2 (AID 1259356)
Settings: UCH-2 chordoma viability, CellTiter-Glo ATP luminescence, 48 h; series mostly up to 46.1 µM; activity change, negative = inhibition: at the top concentration
% is set by controls: 0 for no effect and ±100 for the full control effect.

Row | Compound | activity change, negative = inhibition
1 | CC[C@@H](C)[C@@H](N)C1=N[C@H](C(=O)N[C@@H](CC(C)C)C(=O)N[C@@H](CCC(=O)O)C(=O)N[C@@H](C(=O)N[C@@H]2CCCCNC(=O)[C@@H](CC(N)=O)NC(=O)[C@@H](CC(=O)O)NC(=O)[C@@H](Cc3cnc[nH]3)NC(=O)[C@@H](Cc3ccccc3)NC(=O)[C@@H]([C@H](C)CC)NC(=O)[C@@H](CCCN)NC2=O)[C@@H](C)CC)CS1 (X1-LE[d(aIle)][dK][dOrn][dI][dF][dH][dD][dN]; lactam 4-C) | -1.64% [at 20.6 µM]
2 | NC(N)=NCC1COC2(CCCCC2)O1 (stereo not drawn) | 12.4% [at 20.6 µM]
3 | FC(F)(F)COCC(F)(F)F | 7.63%
4 | COC(=O)CCC[N+](C)(C)C | -1.09%
5 | CC(C)(CO)[C@@H](O)C(=O)NCCCC(=O)O | 7.8%
6 | CC(C)C[C@@H](NC(=O)[C@@H](O)[C@H](N)Cc1ccccc1)C(=O)O | 2.57%
7 | c1ccc2cc(C3=NCCN3)ccc2c1 | 3.57%
8 | O=C(NCCNCC(O)COc1ccc(O)cc1)N1CCOCC1 (stereo not drawn) | -12.2%
9 | CCCCCCCCCC(=O)NO | -6.13%
10 | COC1[C@@H](O[C@@H]2O[C@H](C)[C@@H](O[C@H]3C[C@@](C)(O)[C@H](OC(=O)CC(C)C)[C@H](C)O3)[C@H](N(C)C)[C@H]2O)[C@@H](CC=O)C[C@@H](C)[C@@H](O)/C=C/C=C/C[C@@H](C)OC(=O)C[C@H]1OC(C)=O (stereo partly drawn) | -3.62% [at 20.6 µM]
11 | CCC(Cc1c(I)cc(I)c(O)c1I)C(=O)O (stereo not drawn) | 7.67%
12 | C=CC[N+]1([C@H]2C[C@H]3[C@@H]4CC[C@H]5C[C@H](O)[C@@H](N6CCOCC6)C[C@]5(C)[C@H]4CC[C@]3(C)[C@H]2OC(C)=O)CCCC1 | 2.07%
13 | CCCCCCCCCCCCCCCCCCOCC(COP(=O)([O-])OCC[N+](C)(C)C)OC (stereo not drawn) | 9.68%
14 | CCCCCCCCCCCCCCCCCC(=O)OCC(C)O (stereo not drawn) | 1.51%
15 | O=C(O)c1ccc(NC2OC[C@@H](O)[C@H](O)[C@H]2O)cc1 (stereo partly drawn) | -18%
16 | CC(/C=C/C=C(\C)C(=O)O[C@@H]1O[C@H](CO[C@@H]2O[C@H](CO)[C@@H](O)[C@H](O)[C@H]2O)[C@@H](O)[C@H](O)[C@H]1O)=C\C=C\C=C(C)\C=C\C=C(/C)C(=O)O[C@@H]1O[C@H](CO[C@@H]2O[C@H](CO)[C@@H](O)[C@H](O)[C@H]2O)[C@@H](O)[C@H](O)[C@H]1O | -0.229%
17 | C[C@@H]1O[C@@H](OC[C@H]2O[C@@H](Oc3c(-c4ccc(OCCO)c(OCCO)c4)oc4cc(OCCO)cc(O)c4c3=O)[C@H](O)[C@@H](O)[C@@H]2O)[C@H](O)[C@H](O)[C@H]1O | 6.41%
18 | C[Se]CC[C@H](N)C(=O)O | -4.94%
19 | COc1ccc2cc([C@H](C)CO)ccc2c1 | -17.5%

Row | Compound | activity change, negative = inhibition
20 | CN(Cc1ccccc1)Cc1ccccc1 | -0.747%
21 | FC(F)(F)C(F)(F)C(F)(F)C(F)(F)C(F)(F)C(F)(F)F | 7.22%
22 | C=CC(=O)O | 5.8%
23 | CCc1ncnc2cc(OC)c(OC)cc12 | 5.33%
24 | CC(C)(CO)[C@@H](O)C(=O)NCCC(=O)NCCSSCCNC(=O)CCNC(=O)[C@H](O)C(C)(C)CO | 10.7%
25 | NC[C@H]1O[C@H](O[C@H]2[C@H](O)[C@@H](O[C@H]3O[C@H](CO)[C@@H](O)[C@H](N)[C@H]3O)[C@H](N)C[C@@H]2N)[C@H](N)C[C@@H]1O | 3.44% [at 20.6 µM]
26 | CC(=O)Oc1cc(C(F)(F)F)ccc1C(=O)O | 4.57% [at 20.6 µM]
27 | NC[C@H]1O[C@H](O[C@H]2[C@H](O)[C@@H](O[C@H]3O[C@H](CO)[C@@H](O)[C@H](N)[C@H]3O)[C@H](N)C[C@@H]2N)[C@H](O)[C@@H](O)[C@@H]1O | 4.88% [at 20.6 µM]
28 | CCOC(=O)c1c[nH]c2cc(OCC(C)C)c(OCC(C)C)cc2c1=O | -17.8%
29 | CC(C)Cc1ccc([C@@H](C)C(=O)NS(C)(=O)=O)cc1 | -3.94%
30 | O=C(O)COc1ccccc1/C=N/NC(=O)c1ccncc1 | 11%
31 | CC[C@H]1OC(=O)[C@H](C)[C@@H](O[C@H]2C[C@@](C)(OC)[C@@H](O)[C@H](C)O2)C(C)[C@@H](O[C@@H]2O[C@H](C)C[C@H](N(C)C)[C@@H]2O)[C@](C)(OC)C[C@@H](C)C(=O)[C@H](C)[C@@H](O)[C@]1(C)O (stereo partly drawn) | -12.8%
32 | F[Si-2](F)(F)(F)(F)F | 5.56%
33 | CN[C@@H]1[C@@H](O)[C@@H](O[C@@H]2[C@@H](O)[C@H](O[C@H]3O[C@H](CN)[C@@H](O)[C@H](O)[C@H]3O)[C@@H](N)C[C@H]2NC(=O)C(O)CN)OC[C@]1(C)O (stereo partly drawn) | -1.47%
34 | Cc1nc(NS(=O)(=O)c2ccc(N)cc2)nc(C)c1Br | 5.21%
35 | CC1C(=O)CC2C3(C)CCC2(C(C)C(=O)O)C(=O)C13 (stereo not drawn) | -15.1%
36 | N[C@H](CC(=O)O)C(=O)O | 5.46%
37 | C=CC1=C(C(=O)O)N2C(=O)[C@@H](NC(=O)/C(=N\O)c3csc(N)n3)[C@H]2SC1 (stereo in doubt) | -0.459%
38 | CC(=O)N[C@@H](C=O)[C@@H](O)[C@H](O)[C@H](O)CO | 3.29%
